Reference: PubChem BioAssay AID2289 (National Center for Advancing Translational Sciences (NCATS), 2010)
Screen size: about 340,000 compounds; about 3,300 (0.97%) were called active. Another 9% or so got no clear call; they are omitted. Calls come from the whole dose curve; as a rule, active = well fitted inhibition curve with a large enough effect; inconclusive = small, poorly fitted or top-dose-only effect, or effect the other way; inactive = flat fitted curve, though single readings scatter. Some of the results follow.

Test: qHTS Assay for Modulators of miRNAs and/or Inhibitors of miR-21; note: nearly all actives have a fitted effect of over 55% in size
Settings: HeLa miR-21-FLuc reporter, luciferase luminescence, 48 h; actives lower the signal
How it was run: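 Using DMEM plus 10% FBS, HeLa miR-21-FLuc cells are incubated with test compounds (final up to about 40uM) for 48 hours; firefly luciferase signal is then imaged following reagent-mediated lysis.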
Potency is the fitted concentration of half-maximal effect.

Potency, active:
CC1=C(C)CC(C(=O)NCC(=O)c2ccccc2)C(C(=O)O)C1 (stereo unspecified) 4.14 µM
O=C(/C=C\Nc1ccc2c(c1)OCO2)c1ccc(Cl)s1 0.464 µM
COc1ccc2nc(SCC(=O)C(C)(C)C)[nH]c2c1 6.56 µM
CC(=O)COc1ccc2c(c1C)O/C(=C\c1ccco1)C2=O 3.69 µM
CC(C)(C)c1ccc(SCCc2cccnc2)cc1 8.26 µM
O=C(CSc1nc2ccccc2o1)c1cc2ccccc2oc1=O 14.7 µM
COc1ccc(-c2cc(C)nc3c(-c4ccccc4)cnn23)cc1 0.233 µM
CCOC(=O)Cc1c(C)nc2c(-c3ccccc3)cnn2c1C 16.5 µM
O=C(NCc1ccco1)c1cc(-c2cccs2)on1 5.85 µM
CCSc1nnc(NC(=O)COc2ccccc2[N+](=O)[O-])s1 3.69 µM
Cc1ccc2oc(=O)c(/C=C(\O)c3cccs3)nc2c1 4.65 µM
Cc1ccc(-c2nn(-c3ccccc3)cc2CO)o1 1.47 µM
c1ccc(SCc2nc(-c3ccccn3)no2)cc1 2.82 µM
Cc1c(C(=O)NC2CCOC2)oc2c(F)cccc12 (stereo unspecified) 5.85 µM
Cc1ccc(Cn2nnc3c(=O)[nH]c(C4CCCN(S(=O)(=O)c5ccccc5)C4)nc32)cc1 (stereo unspecified) 18.5 µM
CCNC(=O)CCCOc1ccc(Cl)cc1Cl 16.5 µM
CCOc1ccc2c(c1)C(c1ccc(C)cc1)=NNC(c1ccc(C)cc1)=N2 8.26 µM
Cc1cccc(Nc2nc(-c3ccc(O)c(O)c3)cs2)n1 8.26 µM
Cc1cc(C)n2nc(SCCOc3ccccc3)nc2n1 7.36 µM
COc1cc(C=O)ccc1OCc1cccc(Br)c1 14.7 µM
CCOc1ccc(/C=N/NC(=O)c2ccoc2C)cc1OC 7.36 µM
Nc1ccc(N=Nc2ccccc2Cl)c(N)n1 2.07 µM
Cc1ccc2nc(-c3ccc(NC(=O)CSc4nc(N)cc(=O)[nH]4)cc3)sc2c1 8.26 µM
Cc1cc(C)n2nc(SCCOc3ccccc3F)nc2n1 11.7 µM
BrCCOCCOc1ccc2ccccc2c1 18.5 µM
Clc1ccc(-c2cnc(Oc3ccccc3)nc2)cc1 2.07 µM
COc1ccccc1NC(=O)c1cc2ccccc2o1 2.93 µM
O=C(NCCc1c[nH]c2ccccc12)c1ccc(F)cc1F 9.27 µM
Cc1ccccc1Nc1nnc(SCC(=O)NC(=O)Nc2ccc3c(c2)OCCO3)s1 10.4 µM
CC1=NN(C(N)=S)C(=O)C1N=Nc1cccc(Cl)c1 (stereo unspecified) 7.36 µM
Fc1ccc(Nc2ccc(-c3ccc(F)cc3)nn2)cc1 3.29 µM
O=c1cc(CNc2ccc(Br)cc2)nc2sccn12 18.5 µM
O=C(NCc1ccco1)c1cc(-c2ccccc2)on1 7.36 µM
Cc1cccc(NC(=O)c2ccc(OC3CSC3)cc2)c1 2.93 µM
O=C1C=C(N2CCCCCC2)C(=O)N1c1ccc(Cl)cc1 5.21 µM
Cc1ccccc1OCCNC(=O)c1ccc2ccccc2n1 5.21 µM
Oc1ccc(/C=N/Nc2ccc(Cl)nn2)cc1O 13.1 µM
O=C(O)c1cc(N/N=C/c2ccc(OCc3ccccc3)cc2)ccc1Cl 1.17 µM
CCC(C)(C)C1CCc2[nH]nc(C(=O)N/N=C(\C)c3ccco3)c2C1 (stereo unspecified) 2.61 µM
O=C(COc1ccc(Cl)cc1Cl)NC(=O)N1CCCCC1 6.56 µM
CC(=O)C(/C=N/c1cc(-c2ccc(C)cc2)nn1-c1ccccc1)=C(\C)O 1.47 µM
c1ccc2c(c1)ccc1nnc(SCc3ccc4c(c3)OCCO4)n12 16.5 µM
O=C1c2ccccc2-c2nc3ccccc3cc21 1.47 µM
Cn1c(NC(=O)CCc2ccccc2)cc(=O)n(C)c1=O 3.69 µM
Cc1ncc(CO)c(/C=N/N=C/c2ccccc2O)c1O 13.1 µM
COc1ccccc1C(=O)NC(=O)Nc1cccc(Cl)c1 0.736 µM
O=C(N/N=C/c1ccccc1F)NC1CCCCC1 10.4 µM
CCN(CC)c1ccc(/C=C(/C#N)C(=O)NCc2ccccc2)o1 10.4 µM
CC(C)(C)OC(=O)N/N=C\C=C\c1ccc2c(c1)OCO2 3.69 µM
O=C(Nc1ccccc1)OCc1cc(-c2ccccc2Cl)on1 11.7 µM
COc1cccc(C(=O)/C=C/Nc2ccc(NC(C)=O)cc2)c1 11.7 µM
Cc1cc(C)n2cc(COc3ccc4ccccc4c3)nc2n1 1.17 µM
Cc1ccc(Cn2cnc3nc4c(cc3c2=O)CC(C)CC4)cc1 (stereo unspecified) 4.65 µM
C=COC(=O)CSc1nc(-c2cccs2)ccc1C#N 0.927 µM
O=[N+]([O-])c1cccc2ccc(/C=C/c3ccc(F)cc3)nc12 7.36 µM
COc1ccc(/C=C/C=C2\NC(=S)NC2=O)cc1 14.7 µM
CC(=O)c1sc(NC(=O)c2ccc(C(C)(C)C)cc2)nc1C 0.826 µM
ClC1(Cl)CC1CSc1nc2ccccc2[nH]1 (stereo unspecified) 14.7 µM
CSc1ccc(NC(=O)NCc2ccccc2)cc1 9.27 µM
O=c1[nH]n(CC2COC3(CCCCC3)O2)c(=O)c2ccccc12 (stereo unspecified) 16.5 µM
C/C(=N\O)c1sc(-c2ccccc2)nc1C 1.85 µM
COc1ccccc1/C=C/C=N/NC(=O)c1cccs1 3.69 µM
COc1cc2c(cc1OC)CN(c1ncccc1[N+](=O)[O-])CC2 18.5 µM
O=C(O)c1cc(N/N=C/C=C/c2ccccc2)ccc1Cl 0.826 µM
Cc1cccc(OCC(=O)O/N=C(\N)c2ccccn2)c1C 6.56 µM
O=C(CNC(=O)c1cccs1)c1ccc(Br)cc1 3.29 µM
